Legend:
Test in all cases: DAPPL (digital affinity profiling via proximity ligation, sequencing); 10 mM Tris-HCl pH 7.5, 50 mM NaCl, 1 mM DTT, 4% glycerol, room temperature, 30 min; GST-TFs on glutathione beads, 16-mer random dsDNA library, 0.1% formaldehyde crosslink after washing; high values mean tight binding
FEV = target: T1, FEV (Homo sapiens, UniProt Q99581 1-238); details: protein: recombinant; tags: N-terminal GST; dsDNA, one strand shown
T1 sequence: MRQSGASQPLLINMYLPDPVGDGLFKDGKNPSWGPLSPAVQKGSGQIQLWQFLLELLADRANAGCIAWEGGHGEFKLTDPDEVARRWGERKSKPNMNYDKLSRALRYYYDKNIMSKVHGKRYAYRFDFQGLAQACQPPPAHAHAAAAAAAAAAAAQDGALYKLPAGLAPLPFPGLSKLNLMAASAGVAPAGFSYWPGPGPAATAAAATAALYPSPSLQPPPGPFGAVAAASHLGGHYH
Method in brief: (§1)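 Beads coated with glutathione captured GST-fused human transcription factors that had been expressed in yeast, and the factors were then given DNA barcodes and pooled with a tag-only sample. The pools were incubated with 200 nmole of a random double-stranded 16-mer DNA library in Tris/NaCl/DTT/glycerol buffer for 30 min at room temperature, washed, crosslinked with 0.1% formaldehyde and proximity-ligated with BsaI/T4 ligase at 37 °C for 1 h. PCR amplification and Illumina NextSeq500 sequencing came last. Binding signal is each hexamer's read frequency for a factor divided by its frequency for the tag-only sample.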

ETV5 = ETV5 (Homo sapiens, UniProt P41161 1-510); details: protein: recombinant; tags: N-terminal GST; dsDNA, one strand shown
Chain of ETV5 (P41161 whole entry): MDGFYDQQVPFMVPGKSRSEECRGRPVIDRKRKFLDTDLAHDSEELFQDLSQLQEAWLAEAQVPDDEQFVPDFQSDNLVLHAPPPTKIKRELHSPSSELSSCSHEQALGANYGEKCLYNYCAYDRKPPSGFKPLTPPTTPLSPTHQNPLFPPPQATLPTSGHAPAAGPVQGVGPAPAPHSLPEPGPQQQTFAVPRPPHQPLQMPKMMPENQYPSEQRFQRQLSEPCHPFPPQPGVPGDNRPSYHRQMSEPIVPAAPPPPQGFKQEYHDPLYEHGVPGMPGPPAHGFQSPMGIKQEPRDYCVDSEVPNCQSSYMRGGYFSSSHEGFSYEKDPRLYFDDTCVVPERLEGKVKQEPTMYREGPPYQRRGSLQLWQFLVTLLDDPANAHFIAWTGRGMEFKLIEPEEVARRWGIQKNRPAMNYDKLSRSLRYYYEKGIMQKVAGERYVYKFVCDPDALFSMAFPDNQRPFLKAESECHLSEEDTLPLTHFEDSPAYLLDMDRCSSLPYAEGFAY
Method in brief: as §1

HSF1 = HSF1 (Homo sapiens, UniProt Q00613 1-529); details: protein: recombinant; tags: N-terminal GST; chain copies: 3; dsDNA, one strand shown
Chain of HSF1 (Q00613 whole entry): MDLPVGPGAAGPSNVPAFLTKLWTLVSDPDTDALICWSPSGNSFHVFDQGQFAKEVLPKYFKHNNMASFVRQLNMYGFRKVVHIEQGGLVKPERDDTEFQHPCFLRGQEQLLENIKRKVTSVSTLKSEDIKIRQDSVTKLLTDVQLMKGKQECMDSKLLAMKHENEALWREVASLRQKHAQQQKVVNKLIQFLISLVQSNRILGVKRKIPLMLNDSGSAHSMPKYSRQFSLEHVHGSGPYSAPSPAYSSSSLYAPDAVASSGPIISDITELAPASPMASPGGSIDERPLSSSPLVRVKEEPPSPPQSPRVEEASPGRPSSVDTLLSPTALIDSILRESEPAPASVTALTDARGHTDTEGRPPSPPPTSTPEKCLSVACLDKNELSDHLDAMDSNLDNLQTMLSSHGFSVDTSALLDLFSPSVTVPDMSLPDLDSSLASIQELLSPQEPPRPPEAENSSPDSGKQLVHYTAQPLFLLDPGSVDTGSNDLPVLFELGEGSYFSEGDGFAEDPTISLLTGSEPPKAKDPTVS
Method in brief: as §1

SPIC = target: T2, SPIC (Homo sapiens, UniProt Q8N5J4 1-248); details: protein: recombinant; tags: N-terminal GST; dsDNA, one strand shown
T2 sequence: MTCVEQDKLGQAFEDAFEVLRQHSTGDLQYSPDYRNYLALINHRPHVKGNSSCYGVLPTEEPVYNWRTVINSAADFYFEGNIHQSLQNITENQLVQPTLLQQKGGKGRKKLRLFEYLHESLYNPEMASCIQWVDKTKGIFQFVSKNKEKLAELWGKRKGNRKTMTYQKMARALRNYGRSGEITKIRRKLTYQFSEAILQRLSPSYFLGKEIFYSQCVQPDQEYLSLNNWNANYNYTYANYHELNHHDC
Method in brief: as §1

ELF4 = ELF4 (Homo sapiens, UniProt Q99607 1-663); details: protein: recombinant; tags: N-terminal GST; dsDNA, one strand shown
Chain of ELF4 (Q99607 whole entry): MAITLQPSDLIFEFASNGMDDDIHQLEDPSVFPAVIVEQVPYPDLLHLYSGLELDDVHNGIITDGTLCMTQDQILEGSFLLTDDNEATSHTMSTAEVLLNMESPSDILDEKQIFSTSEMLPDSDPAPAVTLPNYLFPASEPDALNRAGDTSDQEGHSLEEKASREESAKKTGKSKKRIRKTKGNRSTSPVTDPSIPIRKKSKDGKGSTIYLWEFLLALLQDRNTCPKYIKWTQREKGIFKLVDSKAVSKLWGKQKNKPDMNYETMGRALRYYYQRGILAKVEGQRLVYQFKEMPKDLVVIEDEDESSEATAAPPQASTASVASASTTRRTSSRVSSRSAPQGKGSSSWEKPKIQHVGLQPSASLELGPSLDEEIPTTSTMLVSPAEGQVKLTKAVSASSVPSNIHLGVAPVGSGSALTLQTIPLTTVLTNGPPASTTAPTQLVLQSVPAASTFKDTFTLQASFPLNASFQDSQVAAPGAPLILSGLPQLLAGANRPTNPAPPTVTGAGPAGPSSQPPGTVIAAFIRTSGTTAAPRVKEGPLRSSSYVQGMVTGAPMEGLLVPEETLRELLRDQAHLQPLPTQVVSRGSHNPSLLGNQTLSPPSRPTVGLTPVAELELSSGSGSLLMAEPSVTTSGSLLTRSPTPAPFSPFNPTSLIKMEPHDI
Method in brief: as §1

ELK4 = target: T3, ELK4 (Homo sapiens, UniProt P28324-2 1-405); details: protein: recombinant; tags: N-terminal GST; dsDNA, one strand shown
T3 sequence: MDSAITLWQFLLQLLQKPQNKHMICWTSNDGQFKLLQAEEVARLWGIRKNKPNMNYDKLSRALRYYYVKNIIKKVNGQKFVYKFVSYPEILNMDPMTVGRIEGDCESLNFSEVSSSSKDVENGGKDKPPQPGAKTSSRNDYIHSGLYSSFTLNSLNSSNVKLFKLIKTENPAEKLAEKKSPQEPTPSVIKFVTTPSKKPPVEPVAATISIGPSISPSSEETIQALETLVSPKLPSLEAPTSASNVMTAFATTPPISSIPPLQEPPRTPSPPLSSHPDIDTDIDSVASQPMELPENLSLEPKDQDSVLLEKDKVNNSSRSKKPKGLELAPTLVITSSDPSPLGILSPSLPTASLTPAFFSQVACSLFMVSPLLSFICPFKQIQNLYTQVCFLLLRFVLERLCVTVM
Method in brief: as §1

ETV2 = target: T4, ETV2 (Homo sapiens, UniProt O00321 1-342); details: protein: recombinant; tags: N-terminal GST; dsDNA, one strand shown
T4 sequence: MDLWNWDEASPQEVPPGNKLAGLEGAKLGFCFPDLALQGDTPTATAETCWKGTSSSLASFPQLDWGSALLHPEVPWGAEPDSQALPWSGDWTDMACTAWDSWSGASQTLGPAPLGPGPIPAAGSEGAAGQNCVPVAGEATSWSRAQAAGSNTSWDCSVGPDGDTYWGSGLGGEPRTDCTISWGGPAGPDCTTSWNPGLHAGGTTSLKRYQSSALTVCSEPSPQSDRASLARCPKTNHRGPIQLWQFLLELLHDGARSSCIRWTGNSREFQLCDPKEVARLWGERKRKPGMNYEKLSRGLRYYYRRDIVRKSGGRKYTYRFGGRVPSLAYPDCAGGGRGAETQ
Method in brief: as §1

ELF3 = target: T5, ELF3 (Homo sapiens, UniProt P78545 1-371); details: protein: recombinant; tags: N-terminal GST; dsDNA, one strand shown
T5 sequence: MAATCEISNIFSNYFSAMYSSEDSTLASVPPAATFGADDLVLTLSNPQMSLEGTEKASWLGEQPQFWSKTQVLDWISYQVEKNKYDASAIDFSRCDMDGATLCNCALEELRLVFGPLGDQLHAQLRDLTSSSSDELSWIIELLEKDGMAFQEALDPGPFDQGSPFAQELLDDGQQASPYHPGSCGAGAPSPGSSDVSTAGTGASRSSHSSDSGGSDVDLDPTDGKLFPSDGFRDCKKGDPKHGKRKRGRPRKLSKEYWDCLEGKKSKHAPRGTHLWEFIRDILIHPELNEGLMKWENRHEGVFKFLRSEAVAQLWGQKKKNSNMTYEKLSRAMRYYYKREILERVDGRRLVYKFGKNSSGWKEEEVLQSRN
Method in brief: as §1

CRX = CRX (Homo sapiens, UniProt O43186 1-299); details: protein: recombinant; tags: N-terminal GST; dsDNA, one strand shown
Chain of CRX (O43186 whole entry): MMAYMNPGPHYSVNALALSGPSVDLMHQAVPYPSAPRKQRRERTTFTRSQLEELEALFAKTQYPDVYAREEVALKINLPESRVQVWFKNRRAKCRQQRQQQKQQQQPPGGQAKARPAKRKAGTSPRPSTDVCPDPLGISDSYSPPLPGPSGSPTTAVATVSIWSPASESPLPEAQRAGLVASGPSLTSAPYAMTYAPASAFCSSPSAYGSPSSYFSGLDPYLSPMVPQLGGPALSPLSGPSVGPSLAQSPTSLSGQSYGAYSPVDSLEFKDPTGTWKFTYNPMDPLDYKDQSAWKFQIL
Method in brief: as §1

ETV1 = ETV1 (Homo sapiens, UniProt P50549 1-477); details: protein: recombinant; tags: N-terminal GST; dsDNA, one strand shown
Chain of ETV1 (P50549 whole entry): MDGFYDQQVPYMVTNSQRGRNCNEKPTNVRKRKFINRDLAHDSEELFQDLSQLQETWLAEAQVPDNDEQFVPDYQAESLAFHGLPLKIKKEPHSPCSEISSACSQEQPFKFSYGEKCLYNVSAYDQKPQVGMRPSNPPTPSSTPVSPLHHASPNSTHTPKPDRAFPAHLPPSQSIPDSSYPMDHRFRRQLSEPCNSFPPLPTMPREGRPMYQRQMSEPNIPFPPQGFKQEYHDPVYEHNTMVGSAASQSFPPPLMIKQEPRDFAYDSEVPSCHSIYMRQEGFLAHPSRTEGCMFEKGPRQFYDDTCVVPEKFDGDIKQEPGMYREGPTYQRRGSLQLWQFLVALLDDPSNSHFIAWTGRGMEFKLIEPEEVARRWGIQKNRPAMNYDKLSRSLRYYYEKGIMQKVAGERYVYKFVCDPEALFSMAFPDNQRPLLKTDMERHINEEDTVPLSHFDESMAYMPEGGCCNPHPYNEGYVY
Method in brief: as §1

ERF = target: T6, ERF (Homo sapiens, UniProt P50548 1-548); details: protein: recombinant; tags: N-terminal GST; dsDNA, one strand shown
T6 sequence: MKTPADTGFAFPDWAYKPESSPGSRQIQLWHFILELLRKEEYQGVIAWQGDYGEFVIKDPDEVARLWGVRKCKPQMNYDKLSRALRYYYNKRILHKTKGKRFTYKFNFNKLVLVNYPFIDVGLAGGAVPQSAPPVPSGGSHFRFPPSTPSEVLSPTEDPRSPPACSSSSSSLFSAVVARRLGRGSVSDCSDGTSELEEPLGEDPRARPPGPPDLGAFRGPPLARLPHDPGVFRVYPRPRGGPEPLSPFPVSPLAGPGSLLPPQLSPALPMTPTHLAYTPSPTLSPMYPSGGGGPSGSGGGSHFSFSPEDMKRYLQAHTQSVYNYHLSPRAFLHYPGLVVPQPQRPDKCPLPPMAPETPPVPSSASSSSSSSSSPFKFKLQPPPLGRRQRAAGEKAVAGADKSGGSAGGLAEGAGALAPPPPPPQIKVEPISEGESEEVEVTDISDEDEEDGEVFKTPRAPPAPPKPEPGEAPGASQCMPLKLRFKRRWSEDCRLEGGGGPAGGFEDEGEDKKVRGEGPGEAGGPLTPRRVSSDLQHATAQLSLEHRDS
Method in brief: as §1

ETV3L = target: T7, ETV3L (Homo sapiens, UniProt Q6ZN32 1-361); details: protein: recombinant; tags: N-terminal GST; dsDNA, one strand shown
T7 sequence: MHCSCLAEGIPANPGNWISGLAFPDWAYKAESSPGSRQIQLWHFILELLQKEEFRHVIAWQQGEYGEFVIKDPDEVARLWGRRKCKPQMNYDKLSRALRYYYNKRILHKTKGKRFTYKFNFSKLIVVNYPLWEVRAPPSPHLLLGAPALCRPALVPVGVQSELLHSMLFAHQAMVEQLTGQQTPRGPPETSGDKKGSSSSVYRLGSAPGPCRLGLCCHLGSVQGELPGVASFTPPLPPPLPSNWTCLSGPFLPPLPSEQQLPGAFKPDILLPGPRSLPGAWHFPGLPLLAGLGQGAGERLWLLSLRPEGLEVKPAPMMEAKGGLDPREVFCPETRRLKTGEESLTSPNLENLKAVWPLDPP
Method in brief: as §1

ETS2 = target: T8, ETS2 (Homo sapiens, UniProt P15036 1-469); details: protein: recombinant; tags: N-terminal GST; dsDNA, one strand shown
T8 sequence: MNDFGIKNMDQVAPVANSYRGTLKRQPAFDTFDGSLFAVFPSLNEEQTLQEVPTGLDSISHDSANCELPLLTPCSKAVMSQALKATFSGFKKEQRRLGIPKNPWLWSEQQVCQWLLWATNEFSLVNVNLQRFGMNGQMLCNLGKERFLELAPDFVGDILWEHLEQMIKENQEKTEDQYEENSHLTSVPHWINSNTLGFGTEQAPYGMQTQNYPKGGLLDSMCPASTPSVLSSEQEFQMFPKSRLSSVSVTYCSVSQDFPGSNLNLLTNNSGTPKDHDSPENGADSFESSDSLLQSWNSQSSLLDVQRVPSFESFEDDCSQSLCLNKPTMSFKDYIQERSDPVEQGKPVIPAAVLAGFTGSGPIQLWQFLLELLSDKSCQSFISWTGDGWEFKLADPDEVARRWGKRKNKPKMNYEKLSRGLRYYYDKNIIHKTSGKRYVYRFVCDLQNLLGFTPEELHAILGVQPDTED
Method in brief: as §1

SPDEF = target: T9, SPDEF (Homo sapiens, UniProt O95238 1-335); details: protein: recombinant; tags: N-terminal GST; dsDNA, one strand shown
T9 sequence: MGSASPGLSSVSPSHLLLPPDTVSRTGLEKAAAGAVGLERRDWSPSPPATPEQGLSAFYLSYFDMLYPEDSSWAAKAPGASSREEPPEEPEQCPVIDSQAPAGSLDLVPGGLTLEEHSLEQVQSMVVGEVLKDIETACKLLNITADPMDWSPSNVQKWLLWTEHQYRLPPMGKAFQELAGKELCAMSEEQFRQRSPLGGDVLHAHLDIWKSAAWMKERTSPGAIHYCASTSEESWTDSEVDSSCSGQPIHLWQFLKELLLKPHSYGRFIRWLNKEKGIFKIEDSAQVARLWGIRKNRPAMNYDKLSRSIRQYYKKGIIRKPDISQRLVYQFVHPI
Method in brief: as §1

ETV7 = target: T10, ETV7 (Homo sapiens, UniProt Q9Y603 1-341); details: protein: recombinant; tags: N-terminal GST; dsDNA, one strand shown
T10 sequence: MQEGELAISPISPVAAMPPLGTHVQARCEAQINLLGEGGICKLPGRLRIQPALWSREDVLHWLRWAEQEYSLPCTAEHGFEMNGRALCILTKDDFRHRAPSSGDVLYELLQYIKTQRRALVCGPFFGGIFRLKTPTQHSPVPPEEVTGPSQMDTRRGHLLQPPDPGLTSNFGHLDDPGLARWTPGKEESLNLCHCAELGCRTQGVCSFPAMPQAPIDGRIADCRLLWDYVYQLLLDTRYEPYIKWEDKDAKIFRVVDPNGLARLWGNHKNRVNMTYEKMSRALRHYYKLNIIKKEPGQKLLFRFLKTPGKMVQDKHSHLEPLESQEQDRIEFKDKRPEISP
Method in brief: as §1

ELF5 = target: T11, ELF5 (Homo sapiens, UniProt Q9UKW6-2 1-255); details: protein: recombinant; tags: N-terminal GST; dsDNA, one strand shown
T11 sequence: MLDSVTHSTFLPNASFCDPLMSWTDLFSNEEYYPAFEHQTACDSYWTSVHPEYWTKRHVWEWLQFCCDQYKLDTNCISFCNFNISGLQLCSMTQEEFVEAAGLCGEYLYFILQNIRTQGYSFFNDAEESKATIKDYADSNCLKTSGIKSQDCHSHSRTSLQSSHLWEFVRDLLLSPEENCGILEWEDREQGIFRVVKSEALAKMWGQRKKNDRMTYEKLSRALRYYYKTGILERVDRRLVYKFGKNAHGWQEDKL
Method in brief: as §1

ETV3 = target: T12, ETV3 (Homo sapiens, UniProt P41162-2 1-143); details: protein: recombinant; tags: N-terminal GST; dsDNA, one strand shown
T12 sequence: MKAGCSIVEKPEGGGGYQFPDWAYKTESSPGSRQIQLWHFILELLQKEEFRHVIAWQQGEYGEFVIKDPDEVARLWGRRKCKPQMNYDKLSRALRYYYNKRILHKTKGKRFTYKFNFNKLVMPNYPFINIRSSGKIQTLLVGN
Method in brief: as §1

ETV6 = ETV6 (Homo sapiens, UniProt P41212 1-452); details: protein: recombinant; tags: N-terminal GST; dsDNA, one strand shown
Chain of ETV6 (P41212 whole entry): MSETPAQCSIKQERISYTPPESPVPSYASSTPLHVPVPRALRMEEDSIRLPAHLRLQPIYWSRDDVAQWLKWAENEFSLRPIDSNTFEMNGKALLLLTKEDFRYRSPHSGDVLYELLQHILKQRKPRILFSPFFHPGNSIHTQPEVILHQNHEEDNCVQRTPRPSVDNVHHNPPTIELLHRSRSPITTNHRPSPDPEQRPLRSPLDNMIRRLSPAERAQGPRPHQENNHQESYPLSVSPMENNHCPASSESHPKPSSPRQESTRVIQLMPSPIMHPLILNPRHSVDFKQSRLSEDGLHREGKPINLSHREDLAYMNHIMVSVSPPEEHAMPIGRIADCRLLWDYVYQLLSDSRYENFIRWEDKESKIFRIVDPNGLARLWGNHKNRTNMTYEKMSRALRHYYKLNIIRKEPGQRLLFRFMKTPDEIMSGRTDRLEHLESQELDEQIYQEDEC
Method in brief: as §1

Sequence	binding signal (FEV)	binding signal (ETV5)	binding signal (HSF1)	binding signal (SPIC)	binding signal (ELF4)	binding signal (ELK4)	binding signal (ETV2)	binding signal (ELF3)	binding signal (CRX)	binding signal (ETV1)	binding signal (ERF)	binding signal (ETV3L)	binding signal (ETS2)	binding signal (SPDEF)	binding signal (ETV7)	binding signal (ELF5)	binding signal (ETV3)	binding signal (ETV6)
AATGTC	1.19 fold enrichment (6-mer frequency, TF over GST control)	1.23 fold enrichment (6-mer frequency, TF over GST control)	1.14 fold enrichment (6-mer frequency, TF over GST control)	1.41 fold enrichment (6-mer frequency, TF over GST control)	1.21 fold enrichment (6-mer frequency, TF over GST control)	1.32 fold enrichment (6-mer frequency, TF over GST control)	1.15 fold enrichment (6-mer frequency, TF over GST control)	1.36 fold enrichment (6-mer frequency, TF over GST control)	1.04 fold enrichment (6-mer frequency, TF over GST control)	1.14 fold enrichment (6-mer frequency, TF over GST control)	1.17 fold enrichment (6-mer frequency, TF over GST control)	1.22 fold enrichment (6-mer frequency, TF over GST control)	1.27 fold enrichment (6-mer frequency, TF over GST control)	1.36 fold enrichment (6-mer frequency, TF over GST control)	1.23 fold enrichment (6-mer frequency, TF over GST control)	1.38 fold enrichment (6-mer frequency, TF over GST control)	1.23 fold enrichment (6-mer frequency, TF over GST control)	1.21 fold enrichment (6-mer frequency, TF over GST control)
AAACTC	1.18 fold enrichment (6-mer frequency, TF over GST control)	1.22 fold enrichment (6-mer frequency, TF over GST control)	1.18 fold enrichment (6-mer frequency, TF over GST control)	1.26 fold enrichment (6-mer frequency, TF over GST control)	1.22 fold enrichment (6-mer frequency, TF over GST control)	1.04 fold enrichment (6-mer frequency, TF over GST control)	1.3 fold enrichment (6-mer frequency, TF over GST control)	1.25 fold enrichment (6-mer frequency, TF over GST control)	1.18 fold enrichment (6-mer frequency, TF over GST control)	1.22 fold enrichment (6-mer frequency, TF over GST control)	1.24 fold enrichment (6-mer frequency, TF over GST control)	1.17 fold enrichment (6-mer frequency, TF over GST control)	1.19 fold enrichment (6-mer frequency, TF over GST control)	1.07 fold enrichment (6-mer frequency, TF over GST control)	1.24 fold enrichment (6-mer frequency, TF over GST control)	1.21 fold enrichment (6-mer frequency, TF over GST control)	1.15 fold enrichment (6-mer frequency, TF over GST control)	1.25 fold enrichment (6-mer frequency, TF over GST control)

— PMC7862700, “An all-to-all approach to the identification of sequence-specific readers for epigenetic DNA modifications on cytosine”
